Assay [1] relates to PRMT1 (protein arginine N-methyltransferase 1). The assay can be described thus: PRMT1 binders on small-molecule microarrays, primary screen, biochemical, small-molecule microarray, 635 nm fluorescence (AID 1088).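 Also: binding of Prmt1 protein to compounds spotted on small-molecule microarray slides.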 The settings on record: small-molecule microarray binding, higher = more signal.
The nature of assay [2]: yeast growth modulation, basal conditions, primary screen, YJM789 clinical isolate, OD600, 24 h (AID 1089).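 Also: growth of clinical yeast isolate S. cerevisiae YJM 789 seeded 1000 cells per well; test concentration not given here.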 The settings on record: S. cerevisiae YJM789 growth, higher = more signal, called active from +8 up or from −8 down.
Assay [3] can be described thus: fission yeast growth modulation, primary screen, strain 972, OD600, 24 h, no modulator (AID 1090).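 Also: basal condition with compound alone and no growth modifier present; test concentration not given here.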 The note with it: S. pombe 972 growth, higher = more signal, called active from +8 up or from −8 down.
A short description of assay [4]: S. cerevisiae growth modulation with rapamycin, primary screen, strain BY4716, OD600, 96 h (AID 1091). Also: test concentration not given here. The settings on record: higher = more signal, called active from +8 up or from −8 down.
In assay [5] the target is Torsin-1A-interacting protein 2 (Homo sapiens) (UniProt Q8NFQ8). The assay can be described thus: LULL1 binders on small-molecule microarray, primary screen, cell lysate, human LULL1 lysate, 635/667 nm fluorescence (AID 1092).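 Also: probe is lysate of COS7 cells overexpressing human LULL1; score merges per-feature 667 nm fluorescence with signal-to-noise.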 The settings on record: hLULL1 lysate binding, 635 nm fluorescence, higher = more signal.
The nature of assay [6]: E. coli growth modulation, two-sided OD650, primary screen, E. coli filamentation project, strain DRC41, 24 h (AID 1093).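 Also: MC1000 strain lacking acrAB efflux and sulA so SOS filamentation is blocked; test concentration not given here.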 The settings on record: OD650, 24 h, higher = more signal, called active from +8 up or from −8 down.
The nature of assay [7]: small-molecule microarray binders of probe aLefty2, primary screen, biochemical, biotinylated probe, 635/667 nm fluorescence (AID 1094).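 Also: score merges spot fluorescence near 667 nm with spot signal-to-noise ratio.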 The settings on record: higher = more signal.
The test system of assay [8] is Noggin (protein binding on small-molecule microarray). The assay can be described thus: Noggin binders on small-molecule microarray, primary screen, biochemical, 635/667 nm fluorescence (AID 1095).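 Also: score merges 667 nm feature fluorescence with signal to noise over triplicate slides.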 The settings on record: 635 nm fluorescence, higher = more signal.
Assay [9] addresses Neurogenic locus notch homolog protein 3 (Homo sapiens) (UniProt Q9UM47). The assay can be described thus: NOTCH3 binders on small-molecule microarray, primary screen, biochemical, 635/667 nm fluorescence (AID 1096). The settings on record: NOTCH3 binding, 635 nm fluorescence, higher = more signal.
The nature of assay [10]: small-molecule microarray binders of probe aEGFR, primary screen, biochemical, biotinylated probe, 635/667 nm fluorescence (AID 1097).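 Also: probe is a biotinylated anti-EGFR antibody binding compounds printed on slides; score combines fluorescence near 667 nm and signal to noise of each spot.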 The note with it: higher = more signal.

The source made the active and inactive calls.

Torsin-1A-interacting protein 2 (Homo sapiens), sequence (Q8NFQ8 whole entry, looked up): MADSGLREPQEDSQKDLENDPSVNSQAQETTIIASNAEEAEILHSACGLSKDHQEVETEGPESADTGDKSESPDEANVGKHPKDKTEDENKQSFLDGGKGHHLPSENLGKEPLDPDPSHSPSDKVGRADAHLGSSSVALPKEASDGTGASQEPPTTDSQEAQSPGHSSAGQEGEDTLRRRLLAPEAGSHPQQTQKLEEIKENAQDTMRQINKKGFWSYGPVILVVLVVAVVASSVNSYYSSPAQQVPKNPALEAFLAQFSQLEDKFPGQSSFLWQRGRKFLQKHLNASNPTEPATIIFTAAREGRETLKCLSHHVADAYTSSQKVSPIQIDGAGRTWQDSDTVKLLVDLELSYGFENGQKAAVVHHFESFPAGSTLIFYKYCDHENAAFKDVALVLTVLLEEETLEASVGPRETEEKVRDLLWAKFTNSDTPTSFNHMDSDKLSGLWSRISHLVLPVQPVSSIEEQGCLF
Neurogenic locus notch homolog protein 3 (Homo sapiens), sequence (Q9UM47 whole entry, looked up): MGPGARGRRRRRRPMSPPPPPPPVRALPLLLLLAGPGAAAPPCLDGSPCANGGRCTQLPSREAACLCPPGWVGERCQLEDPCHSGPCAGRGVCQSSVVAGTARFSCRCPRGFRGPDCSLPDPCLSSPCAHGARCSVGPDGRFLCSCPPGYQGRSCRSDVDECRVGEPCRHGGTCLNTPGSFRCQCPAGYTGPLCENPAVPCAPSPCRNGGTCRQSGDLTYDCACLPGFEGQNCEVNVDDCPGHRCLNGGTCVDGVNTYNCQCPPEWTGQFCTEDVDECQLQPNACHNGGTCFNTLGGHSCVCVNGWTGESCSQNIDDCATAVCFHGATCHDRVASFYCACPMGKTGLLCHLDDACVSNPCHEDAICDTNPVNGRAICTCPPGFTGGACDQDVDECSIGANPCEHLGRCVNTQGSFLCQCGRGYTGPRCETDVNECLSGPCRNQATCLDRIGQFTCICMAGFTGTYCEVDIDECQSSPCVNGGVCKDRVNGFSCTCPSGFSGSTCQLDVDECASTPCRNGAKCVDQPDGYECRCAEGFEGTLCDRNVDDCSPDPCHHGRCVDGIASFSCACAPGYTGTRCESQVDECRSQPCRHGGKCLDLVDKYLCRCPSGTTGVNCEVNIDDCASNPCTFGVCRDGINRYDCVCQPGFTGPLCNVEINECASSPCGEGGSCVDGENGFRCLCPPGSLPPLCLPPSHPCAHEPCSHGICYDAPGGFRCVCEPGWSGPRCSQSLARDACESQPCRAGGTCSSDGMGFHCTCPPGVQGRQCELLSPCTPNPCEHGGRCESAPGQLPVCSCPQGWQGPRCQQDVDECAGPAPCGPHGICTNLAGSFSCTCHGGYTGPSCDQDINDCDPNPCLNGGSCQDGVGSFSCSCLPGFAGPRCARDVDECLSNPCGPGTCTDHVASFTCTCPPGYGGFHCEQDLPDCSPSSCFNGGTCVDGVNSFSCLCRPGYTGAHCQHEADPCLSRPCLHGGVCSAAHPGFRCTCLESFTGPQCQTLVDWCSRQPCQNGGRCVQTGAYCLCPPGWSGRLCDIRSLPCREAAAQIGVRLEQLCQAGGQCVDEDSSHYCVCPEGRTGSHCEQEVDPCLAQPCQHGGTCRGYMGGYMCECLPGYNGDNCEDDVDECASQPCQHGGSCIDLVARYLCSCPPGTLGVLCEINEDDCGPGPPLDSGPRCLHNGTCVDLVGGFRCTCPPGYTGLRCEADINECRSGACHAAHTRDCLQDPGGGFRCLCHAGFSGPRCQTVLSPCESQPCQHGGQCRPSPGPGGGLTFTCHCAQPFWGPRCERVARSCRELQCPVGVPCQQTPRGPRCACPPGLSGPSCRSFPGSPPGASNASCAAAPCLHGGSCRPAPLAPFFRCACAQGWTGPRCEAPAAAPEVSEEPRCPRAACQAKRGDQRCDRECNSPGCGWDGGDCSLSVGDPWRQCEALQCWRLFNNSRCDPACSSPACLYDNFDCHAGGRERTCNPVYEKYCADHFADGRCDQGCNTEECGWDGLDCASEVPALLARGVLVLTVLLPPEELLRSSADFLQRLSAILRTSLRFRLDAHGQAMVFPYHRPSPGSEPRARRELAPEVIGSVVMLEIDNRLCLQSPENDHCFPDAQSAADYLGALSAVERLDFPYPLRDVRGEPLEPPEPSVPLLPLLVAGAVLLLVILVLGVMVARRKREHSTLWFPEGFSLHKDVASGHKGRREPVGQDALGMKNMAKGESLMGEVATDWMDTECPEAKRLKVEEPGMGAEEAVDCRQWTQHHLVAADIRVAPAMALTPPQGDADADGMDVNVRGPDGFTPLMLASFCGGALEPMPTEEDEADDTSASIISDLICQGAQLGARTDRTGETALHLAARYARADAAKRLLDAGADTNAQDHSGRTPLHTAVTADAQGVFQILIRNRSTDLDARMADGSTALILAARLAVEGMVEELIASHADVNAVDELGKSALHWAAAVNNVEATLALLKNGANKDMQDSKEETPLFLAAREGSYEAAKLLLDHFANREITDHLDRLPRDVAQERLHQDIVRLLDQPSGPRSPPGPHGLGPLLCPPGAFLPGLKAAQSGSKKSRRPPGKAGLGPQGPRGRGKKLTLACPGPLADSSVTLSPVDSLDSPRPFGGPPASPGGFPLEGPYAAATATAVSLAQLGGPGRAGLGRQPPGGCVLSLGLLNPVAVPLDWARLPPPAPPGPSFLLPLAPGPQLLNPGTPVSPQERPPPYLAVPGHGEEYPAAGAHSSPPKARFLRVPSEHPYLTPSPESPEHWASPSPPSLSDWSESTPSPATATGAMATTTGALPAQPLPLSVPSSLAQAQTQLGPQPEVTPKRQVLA

As for `COC(=O)[C@@]1(Cc2ccccc2)N=C(c2ccc(OCCCO)cc2)O[C@H]1c1ccccc1N=[N+]=[N-]`, the composite z-score in assay [1] was 1.49; in assay [5] it was 1.35; in assay [7], 0.0484; in [8], 0.884; in assay [9], 0.802; in assay [10], -0.0953. For the same molecule, the z-score was 0.288 (inactive) in [2], -2.2 (inactive) in assay [3], 5.8 (inactive) in [4] and 0.319 (inactive) in [6].

In the case of `COc1ccc(C#Cc2ccc3c(c2)[C@]2(C(=O)N3)[C@H](c3ccc(O)cc3)N3[C@H](c4ccccc4)[C@H](c4ccccc4)OC(=O)[C@H]3[C@@H]2C(=O)N2CCCCCCC2)cc1`, the composite z-score in assay [1] amounted to 1.55; in [5], 4.08; in [7], 1.61; in [8] it was 1.86; in [9] it was 1.07; in assay [10] it was 0.778. Moreover, the z-score in assay [2] was -1.51 (inactive); in assay [3] it was -0.0733 (inactive); in assay [4] it was 1.15 (inactive); in assay [6] it was 0.484 (inactive).

As for `CN1C(=O)C2C=CC(C(O)c3ccccn3)N(Nc3ccccc3)C2C1=O` (stereo not given), the composite z-score in assay [1] was 0.949; in [5] it was 0.68; in [7], 0.0524; in assay [8], 0.021; in assay [9], 0.186; in assay [10], -0.0746. Moreover, the z-score is 0.826 (inactive) in assay [2], 0.632 (inactive) in assay [3], 1.23 (inactive) in [4] and -0.324 (inactive) in [6].

Regarding `CCCCC=C[C@@H](NC(=O)c1cccs1)c1ccccc1`, the composite z-score in assay [1] was -0.0502; in [5], 2.01; in [7], 0.0812; in assay [8], -0.222; in assay [9], 0.955; in [10], -0.0746. Also, the z-score in [2] is 0.464 (inactive); in [3], 0.845 (inactive); in assay [4], 1.72 (inactive); in [6], -0.312 (inactive).

As to `CCOC(=O)C[C@H]1[C@H](OC(=O)c2ccc(-c3ccccc3)cc2)[C@@H](NC(=O)c2ccc3ccccc3c2)c2cc(OCCCO)ccc2N1C(=O)Cc1ccc(OC)cc1`, the composite z-score in assay [1] was 0.265; in [5], 0.948; in assay [7], -0.124; in assay [8], -0.205; in [9], -0.209; in assay [10] it was -0.128. The z-score in assay [2] is -1.32 (inactive); in assay [3], 0.636 (inactive); in assay [4] it was -0.115 (inactive); in assay [6], 0.0672 (inactive).

In the case of `NCCCCCNC(=O)[C@H]1C[C@H]2C(=O)NCC(=O)N2[C@H]1c1cccc(OCCO)c1`, the composite z-score in [1] was 1.31; in assay [5], 2.34; in [7], -0.0766; in [8], 1.33; in assay [9], 0.6; in assay [10], 0.0311. The z-score in assay [2] is -0.155 (inactive); in [3], -1.02 (inactive); in assay [4] it was -0.189 (inactive); in assay [6], 0.946 (inactive).

As for `CCCNC(=O)[C@@]1(c2ccc([N+](=O)[O-])cc2)CC(=O)N(CC23CC4CC(CC(C4)C2)C3)[C@@H]1c1ccc(CO)cc1`, the composite z-score in [1] came to 0.89; in assay [5] it was 0.907; in [7], 0.164; in assay [8], 0.701; in assay [9] it was 0.305; in assay [10] it was 0.105. The z-score in assay [2] was -0.057 (inactive); in [3], -0.403 (inactive); in assay [4], 4.67 (inactive); in assay [6], 0.156 (inactive).

Take `COCC1=C2[C@@H](CCc3ccccc3)OB(O)C[C@@H]2[C@@H]2C(=O)N(Cc3ccccc3)C(=O)[C@@H]2C1`: the composite z-score is 0.229 in [1]; 0.295 in [5]; -0.155 in assay [7]; 0.198 in assay [8]; -0.0497 in [9]; -0.132 in [10]. The z-score in [2] is -0.471 (inactive); in assay [3], -1.22 (inactive); in assay [4], -0.37 (inactive); in assay [6], -0.715 (inactive).

In the case of `[N-]=[N+]=NCc1ccccc1C[C@]1(C(=O)NCCN2CCOCC2)N=C(c2ccc(OCCCO)cc2)O[C@H]1c1ccccc1N=[N+]=[N-]`, the composite z-score in [1] was 1.56; in assay [5], 2.73; in assay [7] it was 0.149; in assay [8], -0.0313; in assay [9] it was 1.1; in assay [10], 0.0488. For the same molecule, the z-score was -0.886 (inactive) in assay [2], 0.246 (inactive) in [3], 2.86 (inactive) in [4] and 1.16 (inactive) in assay [6].

With `COC(=O)[C@@]1(Cc2ccc(OC)cc2)[C@H]2c3cc(C(=O)N4CCCC4)n(CCc4c[nH]c5cc(F)ccc45)c3C[C@H]2CN1C(=O)c1ccccc1`, the composite z-score is 1.09 in [1]; 3.54 in assay [5]; 0.776 in assay [7]; 0.103 in assay [8]; 1.08 in [9]; 0.103 in assay [10]. Moreover, the z-score in [2] is 0.548 (inactive); in assay [3], 1.2 (inactive); in assay [4] it was 1.75 (inactive); in assay [6] it was 0.332 (inactive).

On to `CCOC(=O)C1=CC[C@@H](c2ccccc2Cl)N(S(=O)(=O)c2ccc(C)cc2)C1`, for which the composite z-score in assay [1] is 0.98; in [5] it was 2.24; in assay [7], 0.264; in assay [8], -0.434; in [9] it was 1.04; in assay [10], -0.178. Further, the z-score in assay [2] is -2.37 (inactive); in [3], 0.307 (inactive); in assay [4], 0.661 (inactive); in assay [6] it was -0.239 (inactive).

Consider `CC(C)c1ccc(NN2C(C(O)c3cccc(O)c3)C=CC3C(=O)N(c4ccccc4)C(=O)C32)cc1` (stereo not given), for which the composite z-score in assay [1] was 1.46; in [5], 3.62; in assay [7] it was 0.234; in assay [8] it was 0.527; in assay [9] it was 1.06; in [10], -0.0053. The z-score in [2] was 1.18 (inactive); in [3], -0.653 (inactive); in assay [4], 0.697 (inactive); in assay [6], -0.416 (inactive).

For `O=C(OCCF)C1=CCC(c2cccc(Cl)c2)O1` (stereo not given), the composite z-score in assay [1] is 0.581; in [5], 0.856; in [7], -0.141; in assay [8] it was 0.207; in assay [9], 0.1; in assay [10] it was -0.0121. Further, the z-score in assay [2] was -3.17 (inactive); in assay [3], -0.988 (inactive); in assay [4], 2.82 (inactive); in assay [6] it was -0.0288 (inactive).

The values above are taken from PubChem BioAssay.
